IL-1B inflam inh = inflammasome signaling inhibition, IL-1 beta readout; THP-1 LPS/ATP IL-1B secretion, AlphaLISA, 16 h; hits give low values; activity change, % at 57.5 µM; actives 4.7% (n = 360,000); AID 743279; in the data active = activity change below about -50%; inconclusive = mostly about -30% to -49%; note: % is set by controls: 0 for no effect and ±100 for the full control effect
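Secreted IL-1B measured by AlphaLISA bead assay after 16 h compound exposure of THP-1 cells; compounds (final up to 57.5 uM) added 1 h before LPS (250 ng/mL) and ATP (1.25 mM) stimulation; lower signal means less secretion.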
D3 ag = D3 dopamine receptor (human) agonism. P35462. D3R DiscoveRx beta-arrestin cells, luminescence, 90 min. max activation, %. actives 0.58% (n = 410,000). AID 652048; in the data active = max activation above about 30%; note: 0% is about no effect
Target sequence (P35462 whole entry, looked up): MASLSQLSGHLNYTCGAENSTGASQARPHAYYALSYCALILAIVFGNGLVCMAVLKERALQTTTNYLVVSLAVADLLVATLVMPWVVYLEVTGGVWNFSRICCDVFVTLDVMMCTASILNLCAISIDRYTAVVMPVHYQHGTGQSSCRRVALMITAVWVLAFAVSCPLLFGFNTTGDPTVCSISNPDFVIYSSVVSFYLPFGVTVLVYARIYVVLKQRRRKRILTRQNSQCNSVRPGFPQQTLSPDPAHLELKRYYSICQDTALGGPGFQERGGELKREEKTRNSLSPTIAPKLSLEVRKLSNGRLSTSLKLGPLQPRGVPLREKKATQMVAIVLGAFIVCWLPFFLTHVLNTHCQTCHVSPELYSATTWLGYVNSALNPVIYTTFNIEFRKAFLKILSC
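Agonist-mode cell screen: cells plated at 1500/well and incubated overnight at 37 °C, then exposed to library compounds for 90 min at 37 °C. Detection reagent was added for 30–60 min at room temperature, and luminescence was read.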
ClpP mod = qHTS Assay for Activators of ClpP | ATP-dependent Clp protease proteolytic subunit (Bacillus subtilis (strain 168)), P80244 | purified B. subtilis ClpP, FRET peptide cleavage, 20 min | Potency, µM (titrated, usually from 57.5 µM), for inactives: at the highest dose activity change, negative = active | actives 1.9% (n = 340,000); active = well fitted falling curve with a large enough effect; inconclusive = small, poorly fitted or top-dose-only effect; inactive = no such curve, though single readings can be large or run the other way; note: potency is the fitted concentration of half-maximal effect; the source files actives as falling curves though it sought activators and does not explain the sign; nearly all actives have a fitted effect of over 65% in size
Target sequence (P80244 whole entry, looked up): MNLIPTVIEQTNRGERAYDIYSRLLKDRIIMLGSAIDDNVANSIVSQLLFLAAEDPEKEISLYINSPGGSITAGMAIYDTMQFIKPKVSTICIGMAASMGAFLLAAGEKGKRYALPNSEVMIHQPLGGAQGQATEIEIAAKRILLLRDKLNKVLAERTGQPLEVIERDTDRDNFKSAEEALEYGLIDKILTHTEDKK
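ClpP 10 microg/mL final, pH 8 Tris/KCl buffer with BSA, glycerol, Tween-20; compound pinned in; FRET-FV substrate; RT 20 min; Ex320/Em430; ΔFRET vs ADEP 5.8 microM, DMSO, no enzyme.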
TDP1 cell noCPT = qHTS for Inhibitors of human tyrosyl-DNA phosphodiesterase 1 (TDP1): qHTS in cells in absence of CPT; DT40 Tdp1-/- hTDP1 cells, no CPT, ATP luminescence, 48 h; AID 686978, 2013; Potency, µM (titrated, usually from 46.2 µM), for the others: at the highest dose activity change, negative = growth inhibition, usual class: inhibitors; actives 15% (n = 420,000); note: potency is the fitted concentration of half-maximal effect; % is set by controls: 0 for no effect and ±100 for the full control effect; nearly all actives have a fitted effect of over 55% in size
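Growth of hTDP1-complemented DT40 Tdp1-knockout cells is measured by ATP luminescence after at least 48 hr compound exposure at 37 °C, with DMSO substituting for the 20 nM CPT used in the parallel screen.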
DRD3 antagonist = D3 dopamine receptor (human) antagonism; P35462; D3R cells, DiscoveRx beta-arrestin luminescence, antagonist mode; hits give low values; max response, negative = inhibition, %; actives 2.5% (n = 360,000); AID 652054; in the data active = max response below about -50%; inconclusive = no clear call, values can overlap the other calls; note: % is set by controls: 0 for no effect and ±100 for the full control effect
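Cells expressing the human receptor were seeded at 1500 cells/well, incubated overnight at 37 degrees C in 5% CO2, then exposed to library compounds with dopamine controls for 90 minutes at 37 degrees C before luminescent detection.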
DT40 TDP1 CPT = DT40-hTDP1 cell growth loss with CPT | chicken DT40 Tdp1-/-;hTDP1 cells + 20 nM CPT, ATP luminescence, 48 h | Potency, µM (highest dose often 46.2 µM), without a hit: at the highest dose activity change, negative = growth inhibition, hits mostly inhibitors | actives 12% (n = 420,000); note: potency is the fitted concentration of half-maximal effect; % is set by controls: 0 for no effect and ±100 for the full control effect; nearly all actives have a fitted effect of over 55% in size
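Chicken DT40 Tdp1-/- cells stably complemented with human TDP1 were seeded at 400 cells/well in medium containing 20 nM camptothecin, exposed to pin-transferred compounds, and grown at 37 °C for at least 48 hr. Viability was read as ATP luminescence.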
Numbers without * were called inactive. This is a sample that favours compounds with a hit; in the whole collection about 21% have one here. Unless noted, calls come from the whole dose curve; as a rule, active = well fitted inhibition curve with a large enough effect; inconclusive = small, poorly fitted or top-dose-only effect; inactive = flat fitted curve, though single readings scatter.

`CN(C(=O)CSc1nc2ccccc2n1CC(=O)N(C)C1CCCCC1)c1ccc(F)cc1` gave D3 ag -14, ClpP mod -5%, TDP1 cell noCPT 29µM* and DT40 TDP1 CPT inconclusive.
Screening CCOC(=O)c1c(NC(=O)CC2SC(N)=NC2=O)sc2c1CCC(C)C2 (stereo not drawn) returned IL-1B inflam inh -52*, D3 ag 29, ClpP mod -12%, TDP1 cell noCPT -20%, DRD3 antagonist 24 and DT40 TDP1 CPT 5%.
CCOC(=O)c1cc(CC)sc1NC(=O)CC1SC(N)=NC1=O (stereo not drawn) was read as IL-1B inflam inh -3, D3 ag 1, ClpP mod -4%, TDP1 cell noCPT -11%, DRD3 antagonist -4 and DT40 TDP1 CPT -1%.
`S=C(Nc1cc(Cl)ccc1Oc1ccccc1)N1CCN(c2ccccn2)CC1` gave IL-1B inflam inh -79*, D3 ag 6, TDP1 cell noCPT inconclusive, DRD3 antagonist 7 and DT40 TDP1 CPT inconclusive.
`O=C(N/N=C/c1cn(-c2ccccc2)nc1-c1ccc(F)cc1)c1ccc2c(c1)OCO2` gave IL-1B inflam inh inconclusive, D3 ag -8, ClpP mod inconclusive, TDP1 cell noCPT 18µM*, DRD3 antagonist -19 and DT40 TDP1 CPT inconclusive.
CCCn1nc(C(=O)N2CC(=O)Nc3ccccc32)c2ccccc2c1=O was read as IL-1B inflam inh 41, D3 ag 3, ClpP mod -3%, TDP1 cell noCPT 15µM*, DRD3 antagonist -11 and DT40 TDP1 CPT 21µM*.
Screening CC(=O)Oc1c(Cl)cc(N(C(C)=O)S(=O)(=O)c2ccccc2)c2ccccc12 returned IL-1B inflam inh 186, D3 ag -10, ClpP mod 1%, TDP1 cell noCPT 4.6µM*, DRD3 antagonist -21 and DT40 TDP1 CPT 10µM*.
Screening N/C(Cc1ccccc1Sc1ccccc1)=N\O returned IL-1B inflam inh -2, D3 ag -15, ClpP mod -23%, TDP1 cell noCPT -1%, DRD3 antagonist 12 and DT40 TDP1 CPT 2%.
For CCN(c1ccccc1)S(=O)(=O)c1ccc(OC)c(NC(=O)c2ccco2)c1 the results were IL-1B inflam inh 14, D3 ag 2, ClpP mod 2%, TDP1 cell noCPT 21µM*, DRD3 antagonist 4 and DT40 TDP1 CPT inconclusive.
CCN1CCN(C(CNS(=O)(=O)c2ccccc2)c2cccnc2)CC1 (stereo not drawn) was read as IL-1B inflam inh 0, D3 ag -3, ClpP mod 1%, TDP1 cell noCPT -2%, DRD3 antagonist 14 and DT40 TDP1 CPT -13%.
Screening COc1ccc(NC(=O)N2CCC(CO)(CC3CCCCO3)CC2)c(OC)c1 (stereo not drawn) returned IL-1B inflam inh -8, D3 ag 8, TDP1 cell noCPT 6%, DRD3 antagonist 6 and DT40 TDP1 CPT -4%.
Screening Cc1ccc(O)c(NC(=O)c2cc(-c3ccc(F)cc3)on2)c1 returned IL-1B inflam inh inconclusive, D3 ag -1, ClpP mod 1%, TDP1 cell noCPT -10%, DRD3 antagonist -6 and DT40 TDP1 CPT -19%.
For COc1ccccc1CNc1nc(-c2ccccc2CN(C)C)nc2ccccc12 the results were TDP1 cell noCPT 6.5µM* and DT40 TDP1 CPT 12µM*.
`NC(=O)OCC(O)COc1ccc(Cl)cc1` (stereo not drawn) gave IL-1B inflam inh 26, D3 ag 5, ClpP mod 0%, TDP1 cell noCPT -2%, DRD3 antagonist 9 and DT40 TDP1 CPT 6%.
Cc1c2cnn(CC(=O)Nc3c(F)c(F)cc(F)c3F)c(=O)c2c(C)n1Cc1ccccc1F was read as IL-1B inflam inh 23, D3 ag -7, TDP1 cell noCPT -12%, DRD3 antagonist 11 and DT40 TDP1 CPT -27%.
For CCC(C)c1ccc(O)c(NC(=O)c2cccnc2)c1 (stereo not drawn) the results were IL-1B inflam inh 20, D3 ag -4, ClpP mod 0%, TDP1 cell noCPT inconclusive, DRD3 antagonist 20 and DT40 TDP1 CPT inconclusive.
`CN1CCN(C(=O)c2ccc(-c3cnn(C)c3)c3ccoc23)CC1` gave IL-1B inflam inh -3, D3 ag 0, ClpP mod -22%, TDP1 cell noCPT 2%, DRD3 antagonist 25 and DT40 TDP1 CPT -9%.
Screening O=C(NCCCCc1ccccc1)C1CCCC1 returned IL-1B inflam inh -6, D3 ag -6, ClpP mod 0%, TDP1 cell noCPT -17%, DRD3 antagonist -21 and DT40 TDP1 CPT -25%.
CCOC(=O)N1CCC(N2Cc3cccc(C(=O)NCc4ccc(C)cc4)c3C2=O)CC1 was read as IL-1B inflam inh 5, D3 ag 3, ClpP mod -1%, TDP1 cell noCPT inconclusive, DRD3 antagonist 9 and DT40 TDP1 CPT inconclusive.
Screening COc1ccc(Cl)c(N2CCN(CCCNC(=O)Nc3ccc(C)cc3)CC2)c1 returned IL-1B inflam inh -56*, D3 ag -4, ClpP mod -3%, TDP1 cell noCPT inconclusive, DRD3 antagonist 1 and DT40 TDP1 CPT inconclusive.
For Cc1c(C(=O)NCc2ccccc2)sc2nc[nH]c(=O)c12 the results were D3 ag -20, ClpP mod -52%, TDP1 cell noCPT -21% and DT40 TDP1 CPT -24%.
COc1ccc(COC[C@H](C)[C@H](O)[C@@H](C)[C@H]2OC(=O)[C@@H]2C)cc1 was read as IL-1B inflam inh 44, D3 ag 20, ClpP mod -2%, TDP1 cell noCPT -3%, DRD3 antagonist -18 and DT40 TDP1 CPT -10%.

Bioassay records from PubChem BioAssay.
